Experimental data from PubChem BioAssay (Tox21).
Unmarked numbers belong to inactive results. Unless noted, calls follow the shape of the dose curve; as a rule, active = well fitted cell-killing curve with a large enough effect in the repeat runs; inconclusive = weak or mixed curves; inactive = flat fitted curve, though single readings scatter. Results filed as inconclusive are left out.

test: qHTS assay to identify small molecule agonists of the estrogen related receptor (ERR) signaling pathway from Tox21 library (AID 1224849; calls by dose curve; also: nearly all actives have a fitted effect of over 15% in size); details: ERR reporter cell line, ONE-Glo luciferase, 18 h; at 92.4 µM (top of the series) unless noted
In short: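 Six hours post-seeding at 37 C/5% CO2, ERR cells receive DMSO-solubilised compounds; after 18 h at 37 C, ONE-Glo reagent is applied and luminescence recorded.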
% is scaled to controls: 0 for no effect and ±100 for the full control effect.

In order of falling activity change, positive = activation:
1. COC1=CC(=O)O[C@@H](/C=C/c2ccccc2)C1  12.9%
2. O=C(O)C(Br)(Br)Br  0.595%
3. CCCCCCC1CCOC1=O (stereo not drawn)  0.0938%
4. O=C(O)CBr  -0.0549%
5. CC(C)c1ccc(O)cc1  -0.432%
6. Oc1ccc2c3c1O[C@H]1[C@@H](O)C=C[C@H]4[C@@H](C2)NCC[C@@]341  -18.1%

Cc1ccc2c(c1)C1CN(C)CCC1N2 (stereo not drawn) showed an activity change, positive = activation of 6.1% [at 19 µM].

In order of falling activity change, positive = activation:
1. CCCN1CCC[C@@H]2Cc3[nH]ncc3C[C@H]21  0.879% [at 42.5 µM]
2. CC1NCCOC1c1ccccc1 (stereo not drawn)  0.163% [at 42.5 µM]

test: qHTS RealTime-Glo MT Cell Viability Assay in HepG2 cells - 24 hour (AID 1224867); details: RealTime-Glo luminescence; series mostly up to 76.8 µM; activity change, negative = cytotoxicity: at the top concentration; also: nearly all actives have a fitted effect of over 50% in size
In short: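 HepG2 cells (600/well) were dispensed with RealTime-Glo reagents, incubated 5 h at 37 °C, then treated with compounds in DMSO for up to 40 h. Nonlytic NanoLuc luminescence reflecting viable cells was read at each stated time point.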

In order of rising “activity change, negative = cytotoxicity” value:
1. CCOC(=O)C(SP(=S)(OC)OC)c1ccccc1 (stereo not drawn)  -11.1%
2. CCC(=O)OC1(c2ccccc2)CCN(C)CC1  -2.87%
3. CC1N=C(N)OC1c1ccccc1 (stereo not drawn)  -1.23%
4. COC1=CC(=O)O[C@@H](/C=C/c2ccccc2)C1  -0.048%
5. CCOC1Oc2ccc(OS(C)(=O)=O)cc2C1(C)C (stereo not drawn)  0.285%
6. CC(C)c1ccc(O)cc1  0.84%
7. O=C(O)CBr  1.03%
8. [P]#[In]  1.04%

In order of falling “activity change, negative = cytotoxicity” value:
1. COC(=O)[C@@H](N)CCCN/C(N)=N/[N+](=O)[O-]  2.94% [at 35.3 µM]
2. O=c1[nH]oc2c1CCNC2  2.07% [at 35.3 µM]
3. CCC(C(N)=O)N1CCCC1=O (stereo not drawn)  -0.451% [at 35.3 µM]
4. CCCN1CCC[C@@H]2Cc3nc(N)ncc3C[C@H]21  -2.63% [at 35.3 µM]

For Cc1ccc2c(c1)C1CN(C)CCC1N2 (stereo not drawn), the activity change, negative = cytotoxicity was -2.75% [at 15.8 µM].

Brc1c(Br)c(Br)c(Br)c(Br)c1Br gave an activity change, negative = cytotoxicity of -11.6% [at 6.97 µM].
